# In PubChem BioAssay AID686977 (Southern Research Specialized Biocontainment Screening …, 2013):
# The whole screen tested about 9,400 compounds, of which fewer than 10 were called active. Roughly 5% stayed inconclusive and do not appear here. Only a sample is shown. Measured potencies and affinities stand elsewhere. Values without a mark were called inactive. The rule behind the calls is not given here.
# Experiment: Vibrio cholerae quorum sensing activators, luminescence (AID 686977)
# Settings: V. cholerae quorum sensing reporter, 6 h, hits give high values; dose 50, dose unit µM unless noted
row,SMILES,luminescence
1,O=C(c1ccccc1)n1ccc(-c2cnc(-c3ccccc3)s2)n1,0
2,CC1CCc2nn(CC(=O)NCCC3=CCCCC3)cc2C1 (stereo unspecified),0
3,C=CCn1c(SCc2cccc(C#N)c2)nnc1-c1ccccc1O,360
4,CCCC(c1nnnn1Cc1ccco1)N1CCN(c2cc(Cl)ccc2C)CC1 (stereo unspecified),0
5,CCCCCn1c(SCc2ccncc2)nc2cc(C(=O)NCc3ccco3)ccc2c1=O,40
6,Cc1ccc(-c2nnc3n2N=C(c2ccccc2)CS3)cc1,0
7,Cc1c(NC(=O)c2cc(CC(C)C)on2)c(=O)n(-c2ccccc2)n1C,0
8,CCOC(=O)CC1C(=O)NCCN1C(=O)NC1CCCCC1 (stereo unspecified),0
9,CCn1c(SCC(=O)NCc2ccco2)nc2c(c1=O)SC(C)C2 (stereo unspecified),0
10,CCCc1[nH]nc2c1C(C1CCCCC1)C(C#N)=C(N)O2 (stereo unspecified),0
11,CC(C)Cn1c(SC(C)C(=O)Nc2ccc3c(c2)OCCO3)nc2ccccc2c1=O (stereo unspecified),40
12,Cc1cccc(NC(=O)C2CC(=O)n3cnnc3S2)c1 (stereo unspecified),40
13,COCCn1c(SCc2nc3ccccc3c(=O)[nH]2)nnc1-c1ccncc1,40
14,COc1ccc2ccc(Oc3ncccn3)cc2c1,200
15,CCOC(=O)N1CCC(Nc2c(N3CCN(c4cc(Cl)ccc4C)CC3)c(=O)c2=O)CC1,0
16,Cc1nc(-c2cccc(NS(=O)(=O)c3ccccc3)c2)cs1,160
17,CC1(C)N=C(N)N=C(N)N1c1cccc(C(=O)O)c1,0
18,CCOC(=O)c1sc(NCc2ccco2)c(-c2nc3ccccc3s2)c1N,0
19,N#CC1(c2ccccc2)CCCN1C(=O)c1ccccc1Cl (stereo unspecified),0
20,Cn1c(=O)oc2cc(S(=O)(=O)N3CCCc4ccccc43)ccc21,40
21,CC1CCc2cc(F)ccc2N1C(=O)c1cnc2sccn2c1=O (stereo unspecified),0
22,COc1ccc(-c2nc(CS(=O)CC(=O)N3CCCC3)c(C)o2)cc1 (stereo unspecified),0
23,CC(C)(C)c1nc2ccccc2c2nnc(SCC(=O)Nc3nccs3)n12,80
24,COc1ccc(NC(=O)CSc2nccn2-c2cccc(OC)c2)cc1,0
25,Nc1nnnn1/N=C/c1ccccc1C(F)(F)F,40
26,Cc1c(Cl)cccc1NC(=O)c1cc(-c2ccccc2O)n[nH]1,0

row,SMILES,luminescence
1,COc1ccc(N/N=C(\C=N\O)C(=O)c2ccc(OC)cc2)cc1,0
2,CCOC(=O)CSc1ccc(-c2nc3ccccc3[nH]2)cn1,0
3,Cc1nc(C)c(C(=O)C2=C(O)C(=O)N(CCN3CCOCC3)C2c2ccco2)s1 (stereo unspecified),0
4,CC(C)OC(=O)c1nnc(Cc2ccc(F)cc2)o1,0
5,CC(NC(=O)c1ccccc1Br)c1ccc2c(c1)CCCC2 (stereo unspecified),40
6,Cc1ccc(C(=O)CC(C(=O)O)c2cn(CCC#N)c3ccccc23)cc1 (stereo unspecified),40
7,CCC(C)c1ccc(-c2cc(C(=O)OCC(=O)Nc3cc(C)on3)c3ccccc3n2)cc1 (stereo unspecified),0
8,CCc1cccc(C)c1NC(=O)CN1C(=O)c2ccccc2S1(=O)=O,200
9,N#Cc1nc(-c2cccc3ccccc23)oc1N1CCCCC1,0
10,Cc1ccn2cc(CCNC(=O)C3CCCCC3)nc2c1,0
11,Cc1c(NC(=O)CSc2nnc3sc4ccccc4n23)c(=O)n(-c2ccccc2)n1C,40
12,COC(=O)/C(=C\Nc1ccccc1N)c1ncc(C(F)(F)F)cc1Cl,40
13,COc1ccc(C(=O)NC(Cc2ccccc2)c2ccc3c(c2)OCCCO3)cc1 (stereo unspecified),0
14,O=C(O)c1ccc(NS(=O)(=O)c2cccc3cccnc23)cc1,0
15,CCCNS(=O)(=O)c1ccc(CCC(=O)N2CCN(c3ccc(OC)cc3)CC2)cc1,0
16,O=C(c1ccco1)N1CCN=C1SCc1ccccc1Cl,0
17,Oc1c(C(c2cccs2)N2CCN(c3cccc(Cl)c3)CC2)sc2ncnn12 (stereo unspecified),40
18,COc1ccc(C(=O)NCCn2cc(SCC(=O)NCc3ccco3)c3ccccc32)cc1,0
19,CCn1c(SCC(=O)NCCc2ccccc2)nnc1-c1ccco1,0
20,COc1cc(OC)cc(-c2cc(N)n(S(=O)(=O)Cc3ccccc3)n2)c1,40
21,CCC(=O)N=c1sc2c(C)cc(C)cc2n1CC(=O)OC,0
22,Cc1ccc2[nH]c(=O)c(CN(CCCN(C)C)C(=O)Nc3ccc(Cl)cc3)cc2c1,0
23,CC(=O)c1sc(NC(=O)c2ccccc2F)nc1C,80
24,CC(C)N(Cc1nc(-c2ccccc2)no1)C(=O)c1ccc(Cl)cc1,0
25,O=C(O)C1CCC(=O)N(C2CCCCC2)C1c1ccccc1 (stereo unspecified),0
26,Cc1ccn(CCSCC(=O)O)n1,0

row,SMILES,luminescence
1,CCc1ccc(-c2cc(C(F)(F)F)n3nc(C(=O)Nc4c(C)nn(Cc5ccccc5C)c4C)cc3n2)s1,0
2,Cc1cccc2cc(CN(Cc3cccs3)Cc3nnnn3Cc3ccccc3)c(=O)[nH]c12,0
3,CC(=O)c1cccc(N(CC(=O)O)S(C)(=O)=O)c1,40
4,CCN(CC)CCN1C(=O)C(=O)/C(=C(/O)c2c(C)[nH]c(C(=O)OC)c2C)C1c1cccs1 (stereo unspecified),0
5,COc1ccc2nc(SCc3nc(N)nc(Nc4ccccc4)n3)[nH]c2c1,40
6,CCOc1ccc(N(CC(=O)NC(C)(C)C)C(=O)c2ccco2)cc1,40
7,CCOC(=O)c1c(C)c(C(=O)NCC2CCCO2)c(C)n1CC (stereo unspecified),0
8,O=C(NCCC1=CCCCC1)c1ccc(F)c(S(=O)(=O)N2CCOCC2)c1,0
9,BrC(=C\c1ccccc1)/C=N/N1CCN(Cc2ccccc2)CC1,0
10,COC(=O)c1c(C)[nH]c(C)c1-c1ccccc1Cl,0
11,CCOC(=O)C(=CNc1cc(C)nn1-c1ccc(C)cc1)C(=O)OCC,40
12,CCc1nc(SCC(N)=O)c2c(=O)n(C)c(=O)n(C)c2n1,40
13,COC(=O)c1ccc(Oc2ccc(C(C)(C)C)cc2)c([N+](=O)[O-])c1,0
14,Cc1ccc(C(=O)c2ccc([N+](=O)[O-])cc2)cc1C,40
15,COC(=O)c1c(NC(=O)C2CC2)sc2c1CCCC2,40
16,CS(=O)(=O)N(CC(=O)NCCC1=CCCCC1)C1CCCCC1,40
17,O=C(CSc1nnc(C2CC2)n1Cc1ccccc1)c1cc2ccccc2o1,80
18,COc1ccc(NC(=O)CSc2nc(O)cc(=O)n2C)cc1,0
19,COc1cc(NC(=O)Cn2nc(C(F)(F)F)c3c2CCCC3)cc(OC)c1OC,280
20,CCOCCCN(Cc1ccco1)C(=O)c1cc2c(=O)[nH]c3ccc(C)cc3c2s1,0
21,COc1cccc(-c2nc(CS(=O)CC(=O)NCc3ccccc3Cl)c(C)o2)c1 (stereo unspecified),0
22,COC(=O)c1ccccc1NC(=O)C1CC(=O)N(c2ccccc2)C1 (stereo unspecified),0
23,CCOC(=O)Cc1csc(-n2sc3ccccc3c2=O)n1,0
24,O=C(NC1CCCc2ccccc21)C1CCN(C(=O)c2sccc2-n2cccc2)CC1 (stereo unspecified),40
25,COC(=O)[C@H](C)NC(=O)Nc1cccc(C)c1,0
26,CNC(=O)NC(=O)CSc1ncc(C(F)(F)F)cc1Cl,0

row,SMILES,luminescence
1,N#Cc1ccccc1OCC(=O)NC(N)=O,0
2,Cc1cc(NS(=O)(=O)c2ccc(NC(=O)C(C(C)C)N3C(=O)c4ccccc4C3=O)cc2)nc(C)n1 (stereo unspecified),0
3,CCOC(=O)COc1cccc2c(=O)n(CC(=O)N3CCc4ccccc43)ccc12,0
4,Cn1c(=O)c2c(nc(N3CCCCCC3)n2CCSc2nc3ccccc3o2)n(C)c1=O,0
5,O=C(Nc1ccc(Br)cc1F)C1CCCN(S(=O)(=O)c2cnc[nH]2)C1 (stereo unspecified),0
6,O=C(Nc1nccs1)c1nc(-c2ccccc2)n(-c2ccccc2)n1,280
7,Cc1csc2nc(CNC(=O)C3CC=CCC3C(=O)O)cn12 (stereo unspecified),0
8,COC(=O)c1ccccc1NC(=O)Nc1nnc(N2CCC(C)CC2)s1,0
9,CC(=O)Nc1nnc(-c2ccc(Cl)s2)o1,0
10,CCOC(=O)N1CCN(C(=O)C2CCCN(S(=O)(=O)c3cccnc3)C2)CC1 (stereo unspecified),0
11,O=C(CCc1ccccc1)Nc1ccc(F)cc1F,40
12,Cc1cccc(C)c1NC(=O)c1sccc1SCc1cccc(C(F)(F)F)c1,40
13,COC(=O)c1cc(COc2ccc3c4c(c(=O)oc3c2)CCCC4)c(C)o1,0
14,COc1ccc(OC)c(NC(=O)c2cn(C)c(=O)c3cc(OC)c(OC)cc23)c1,0
15,CC1(C)CC(=O)c2cc(OCC(=O)N3CCOCC3)ccc2O1,40
16,CC(C)C(NC(=O)c1cccs1)c1nnc(SCC(=O)Nc2nccs2)n1C (stereo unspecified),40
17,COC(=O)c1nn(-c2ccccc2)c(Cl)c1/C=N/OCc1ccc(Cl)cc1Cl,40
18,CC(C)CC(=O)Nc1ccc(S(=O)(=O)NCc2ccco2)cc1,0
19,CCOC(=O)C(C)Sc1nnc(Cc2cc(=O)[nH]c(=O)[nH]2)n1-c1ccc(OCC)cc1 (stereo unspecified),0
20,CC1CCCCC1NC(=O)c1ccc(CNc2c(N3CCCC3)c(=O)c2=O)cc1 (stereo unspecified),0
21,Cc1cnc(C(=O)Nc2cccc3cccnc23)cn1,40
22,CN1CCN(c2cc3c(c4c2[nH]c2ccccc24)C(=O)CC(C)(C)C3)CC1,40
23,Cc1cc(C(=O)CSc2nnc(-c3ccc(F)cc3)o2)c(C)n1CC1CCCO1 (stereo unspecified),0
